Test results taken from ChEMBL document CHEMBL2218924, “A broad activity screen in support of a chemogenomic map for kinase signalling research and drug discovery” (Biochem J, 2013).

Legend:
[1] = molecular target: T1, Ephrin type-A receptor 3 (Homo sapiens) (UniProt P29320); settings: at 10 µM
T1 sequence (whole entry): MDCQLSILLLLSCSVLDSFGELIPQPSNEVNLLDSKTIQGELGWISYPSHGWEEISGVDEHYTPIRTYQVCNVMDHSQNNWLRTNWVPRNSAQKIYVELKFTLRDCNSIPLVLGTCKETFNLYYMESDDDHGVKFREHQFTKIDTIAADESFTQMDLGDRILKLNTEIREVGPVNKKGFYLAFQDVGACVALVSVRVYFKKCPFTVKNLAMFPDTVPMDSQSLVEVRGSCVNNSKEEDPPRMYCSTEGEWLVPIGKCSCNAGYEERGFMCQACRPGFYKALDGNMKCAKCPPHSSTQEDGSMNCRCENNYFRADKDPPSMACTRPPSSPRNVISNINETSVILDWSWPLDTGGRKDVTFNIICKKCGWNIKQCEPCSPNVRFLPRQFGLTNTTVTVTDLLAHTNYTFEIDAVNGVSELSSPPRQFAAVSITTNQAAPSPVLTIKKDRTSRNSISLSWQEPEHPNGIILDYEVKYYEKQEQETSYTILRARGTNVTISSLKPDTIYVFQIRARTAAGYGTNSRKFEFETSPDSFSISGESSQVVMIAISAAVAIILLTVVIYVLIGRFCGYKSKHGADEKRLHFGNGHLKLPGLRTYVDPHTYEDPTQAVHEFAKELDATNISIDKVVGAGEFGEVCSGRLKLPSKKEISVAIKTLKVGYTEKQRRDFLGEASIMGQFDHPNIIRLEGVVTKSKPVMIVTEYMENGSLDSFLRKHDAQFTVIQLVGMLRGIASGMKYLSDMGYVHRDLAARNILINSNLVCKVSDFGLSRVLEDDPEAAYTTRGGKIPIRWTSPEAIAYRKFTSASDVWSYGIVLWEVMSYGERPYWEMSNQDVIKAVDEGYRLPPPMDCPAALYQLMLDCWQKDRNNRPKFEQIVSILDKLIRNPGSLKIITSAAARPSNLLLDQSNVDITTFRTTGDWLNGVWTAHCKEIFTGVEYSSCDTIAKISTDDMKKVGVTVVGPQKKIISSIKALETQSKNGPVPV

[2] = molecular target: Ephrin type-A receptor 7 (Homo sapiens) (UniProt Q15375); settings: at 1 µM
[3] = molecular target: Ephrin type-A receptor 7 (Homo sapiens) (UniProt Q15375); settings: at 10 µM
[4] = molecular target: T2, Ephrin type-A receptor 8 (Homo sapiens) (UniProt P29322); settings: at 1 µM
T2 sequence (whole entry): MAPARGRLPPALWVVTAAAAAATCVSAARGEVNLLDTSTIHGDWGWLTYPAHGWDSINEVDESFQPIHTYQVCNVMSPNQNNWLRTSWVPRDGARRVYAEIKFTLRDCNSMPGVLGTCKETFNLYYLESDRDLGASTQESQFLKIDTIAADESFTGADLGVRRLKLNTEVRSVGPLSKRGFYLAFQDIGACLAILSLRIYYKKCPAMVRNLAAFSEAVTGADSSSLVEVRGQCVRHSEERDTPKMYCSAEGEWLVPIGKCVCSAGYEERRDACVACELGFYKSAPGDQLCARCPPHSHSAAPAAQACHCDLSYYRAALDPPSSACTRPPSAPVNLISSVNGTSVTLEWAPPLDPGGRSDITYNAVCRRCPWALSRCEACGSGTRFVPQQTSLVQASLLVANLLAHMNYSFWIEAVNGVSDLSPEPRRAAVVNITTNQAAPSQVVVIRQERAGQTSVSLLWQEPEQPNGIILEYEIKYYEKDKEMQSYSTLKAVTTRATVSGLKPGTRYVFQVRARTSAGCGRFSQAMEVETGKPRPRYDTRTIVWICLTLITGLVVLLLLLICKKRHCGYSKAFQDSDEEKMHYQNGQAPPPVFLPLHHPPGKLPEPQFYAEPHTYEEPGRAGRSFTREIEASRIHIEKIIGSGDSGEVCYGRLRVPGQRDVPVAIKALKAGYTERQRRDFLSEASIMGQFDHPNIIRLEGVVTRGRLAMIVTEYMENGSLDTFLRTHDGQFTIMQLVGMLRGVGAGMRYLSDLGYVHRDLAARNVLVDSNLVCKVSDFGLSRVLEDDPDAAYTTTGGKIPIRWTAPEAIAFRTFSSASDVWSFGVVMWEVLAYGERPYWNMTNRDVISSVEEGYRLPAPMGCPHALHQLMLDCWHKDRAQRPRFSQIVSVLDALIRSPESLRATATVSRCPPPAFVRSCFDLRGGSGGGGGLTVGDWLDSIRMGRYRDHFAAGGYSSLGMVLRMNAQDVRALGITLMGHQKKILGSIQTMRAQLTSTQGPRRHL

[5] = molecular target: T2, Ephrin type-A receptor 8 (Homo sapiens); settings: at 10 µM
[6] = molecular target: T3, Ephrin type-B receptor 1 (Homo sapiens) (UniProt P54762); settings: at 10 µM
T3 sequence (whole entry): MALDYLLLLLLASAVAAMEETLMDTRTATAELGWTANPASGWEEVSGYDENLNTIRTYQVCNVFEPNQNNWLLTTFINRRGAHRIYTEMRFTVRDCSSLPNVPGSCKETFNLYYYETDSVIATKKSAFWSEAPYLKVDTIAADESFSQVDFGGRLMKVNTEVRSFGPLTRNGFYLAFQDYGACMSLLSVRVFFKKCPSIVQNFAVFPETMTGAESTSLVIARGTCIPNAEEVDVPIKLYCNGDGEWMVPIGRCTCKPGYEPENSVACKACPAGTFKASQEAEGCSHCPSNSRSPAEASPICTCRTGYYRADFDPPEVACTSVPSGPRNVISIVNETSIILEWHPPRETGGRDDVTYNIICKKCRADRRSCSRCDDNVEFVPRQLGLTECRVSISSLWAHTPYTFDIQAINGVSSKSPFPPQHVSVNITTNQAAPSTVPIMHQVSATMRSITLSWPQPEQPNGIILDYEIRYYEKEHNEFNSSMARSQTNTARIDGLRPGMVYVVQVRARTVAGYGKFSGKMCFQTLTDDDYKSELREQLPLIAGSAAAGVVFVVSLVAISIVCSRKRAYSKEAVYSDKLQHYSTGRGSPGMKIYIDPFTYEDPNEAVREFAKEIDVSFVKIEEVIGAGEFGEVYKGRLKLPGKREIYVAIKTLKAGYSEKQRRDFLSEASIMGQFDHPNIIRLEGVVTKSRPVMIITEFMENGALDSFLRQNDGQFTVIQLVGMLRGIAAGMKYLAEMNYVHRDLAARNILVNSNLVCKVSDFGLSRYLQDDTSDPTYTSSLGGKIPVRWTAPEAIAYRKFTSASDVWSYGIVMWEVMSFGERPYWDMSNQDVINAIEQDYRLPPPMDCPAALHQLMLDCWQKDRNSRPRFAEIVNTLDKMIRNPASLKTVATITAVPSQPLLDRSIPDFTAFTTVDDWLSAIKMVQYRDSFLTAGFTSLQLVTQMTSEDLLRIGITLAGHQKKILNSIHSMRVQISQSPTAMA

[7] = molecular target: T4, Ephrin type-B receptor 2 (Homo sapiens) (UniProt P29323); settings: at 10 µM
T4 sequence (whole entry): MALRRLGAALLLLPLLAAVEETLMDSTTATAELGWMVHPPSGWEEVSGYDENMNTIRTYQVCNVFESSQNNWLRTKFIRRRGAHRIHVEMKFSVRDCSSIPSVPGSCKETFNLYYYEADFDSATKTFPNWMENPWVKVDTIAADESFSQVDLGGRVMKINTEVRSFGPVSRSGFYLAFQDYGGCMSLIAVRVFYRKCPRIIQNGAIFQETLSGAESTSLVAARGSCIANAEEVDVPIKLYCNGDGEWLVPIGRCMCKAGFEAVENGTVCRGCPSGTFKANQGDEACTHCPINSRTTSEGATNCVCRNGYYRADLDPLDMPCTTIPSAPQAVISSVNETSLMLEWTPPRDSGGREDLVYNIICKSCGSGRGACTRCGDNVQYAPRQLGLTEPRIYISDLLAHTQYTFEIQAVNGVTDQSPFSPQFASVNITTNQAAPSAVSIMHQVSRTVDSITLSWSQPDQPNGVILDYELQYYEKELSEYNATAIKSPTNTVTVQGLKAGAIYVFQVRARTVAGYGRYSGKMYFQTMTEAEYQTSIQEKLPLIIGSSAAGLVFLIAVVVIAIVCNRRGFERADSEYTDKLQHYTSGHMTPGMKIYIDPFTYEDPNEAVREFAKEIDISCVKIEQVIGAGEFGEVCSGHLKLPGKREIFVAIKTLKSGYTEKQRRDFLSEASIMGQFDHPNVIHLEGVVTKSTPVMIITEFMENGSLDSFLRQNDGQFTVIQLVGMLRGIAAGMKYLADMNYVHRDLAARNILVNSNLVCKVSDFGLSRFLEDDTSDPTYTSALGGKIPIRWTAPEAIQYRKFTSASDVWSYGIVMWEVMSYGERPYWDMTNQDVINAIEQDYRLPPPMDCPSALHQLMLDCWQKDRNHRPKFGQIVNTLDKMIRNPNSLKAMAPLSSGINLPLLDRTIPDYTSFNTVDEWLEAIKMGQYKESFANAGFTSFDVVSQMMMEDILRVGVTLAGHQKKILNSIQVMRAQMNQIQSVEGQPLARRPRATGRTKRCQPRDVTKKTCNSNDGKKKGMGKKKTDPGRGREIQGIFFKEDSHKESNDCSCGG

[8] = molecular target: T5, Ephrin type-B receptor 4 (Homo sapiens) (UniProt P54760); settings: at 10 µM
T5 sequence (whole entry): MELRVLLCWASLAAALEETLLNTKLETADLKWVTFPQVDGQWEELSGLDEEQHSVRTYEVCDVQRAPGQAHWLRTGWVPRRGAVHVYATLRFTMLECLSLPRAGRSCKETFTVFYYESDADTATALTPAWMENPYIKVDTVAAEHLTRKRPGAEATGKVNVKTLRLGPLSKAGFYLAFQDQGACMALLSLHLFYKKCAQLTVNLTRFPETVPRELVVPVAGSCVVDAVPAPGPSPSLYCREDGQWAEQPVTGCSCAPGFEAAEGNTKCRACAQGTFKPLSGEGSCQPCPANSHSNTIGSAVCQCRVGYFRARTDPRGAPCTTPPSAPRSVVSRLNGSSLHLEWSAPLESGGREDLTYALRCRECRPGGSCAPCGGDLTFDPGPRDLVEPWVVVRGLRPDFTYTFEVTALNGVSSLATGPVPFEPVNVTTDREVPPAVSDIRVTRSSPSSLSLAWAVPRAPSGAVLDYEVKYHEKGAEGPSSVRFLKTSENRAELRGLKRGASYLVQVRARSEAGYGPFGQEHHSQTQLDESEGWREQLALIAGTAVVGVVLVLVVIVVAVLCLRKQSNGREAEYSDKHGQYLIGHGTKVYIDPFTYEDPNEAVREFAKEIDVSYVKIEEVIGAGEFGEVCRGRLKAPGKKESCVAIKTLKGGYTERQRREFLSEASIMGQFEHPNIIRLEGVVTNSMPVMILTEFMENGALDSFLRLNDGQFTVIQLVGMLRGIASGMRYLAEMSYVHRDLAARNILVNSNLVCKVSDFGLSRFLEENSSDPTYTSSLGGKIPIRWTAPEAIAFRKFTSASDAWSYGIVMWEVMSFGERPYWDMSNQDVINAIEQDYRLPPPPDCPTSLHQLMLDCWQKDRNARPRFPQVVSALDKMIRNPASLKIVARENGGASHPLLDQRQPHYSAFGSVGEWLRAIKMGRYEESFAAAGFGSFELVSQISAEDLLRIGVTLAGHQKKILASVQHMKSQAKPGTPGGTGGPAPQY

[9] = molecular target: Receptor tyrosine-protein kinase erbB-4 (Homo sapiens) (UniProt Q15303); settings: at 10 µM
[10] = molecular target: Focal adhesion kinase 1 (Homo sapiens) (UniProt Q05397); settings: at 1 µM
Focal adhesion kinase 1 (Homo sapiens), sequence (Q05397 2-1052 limits assumed): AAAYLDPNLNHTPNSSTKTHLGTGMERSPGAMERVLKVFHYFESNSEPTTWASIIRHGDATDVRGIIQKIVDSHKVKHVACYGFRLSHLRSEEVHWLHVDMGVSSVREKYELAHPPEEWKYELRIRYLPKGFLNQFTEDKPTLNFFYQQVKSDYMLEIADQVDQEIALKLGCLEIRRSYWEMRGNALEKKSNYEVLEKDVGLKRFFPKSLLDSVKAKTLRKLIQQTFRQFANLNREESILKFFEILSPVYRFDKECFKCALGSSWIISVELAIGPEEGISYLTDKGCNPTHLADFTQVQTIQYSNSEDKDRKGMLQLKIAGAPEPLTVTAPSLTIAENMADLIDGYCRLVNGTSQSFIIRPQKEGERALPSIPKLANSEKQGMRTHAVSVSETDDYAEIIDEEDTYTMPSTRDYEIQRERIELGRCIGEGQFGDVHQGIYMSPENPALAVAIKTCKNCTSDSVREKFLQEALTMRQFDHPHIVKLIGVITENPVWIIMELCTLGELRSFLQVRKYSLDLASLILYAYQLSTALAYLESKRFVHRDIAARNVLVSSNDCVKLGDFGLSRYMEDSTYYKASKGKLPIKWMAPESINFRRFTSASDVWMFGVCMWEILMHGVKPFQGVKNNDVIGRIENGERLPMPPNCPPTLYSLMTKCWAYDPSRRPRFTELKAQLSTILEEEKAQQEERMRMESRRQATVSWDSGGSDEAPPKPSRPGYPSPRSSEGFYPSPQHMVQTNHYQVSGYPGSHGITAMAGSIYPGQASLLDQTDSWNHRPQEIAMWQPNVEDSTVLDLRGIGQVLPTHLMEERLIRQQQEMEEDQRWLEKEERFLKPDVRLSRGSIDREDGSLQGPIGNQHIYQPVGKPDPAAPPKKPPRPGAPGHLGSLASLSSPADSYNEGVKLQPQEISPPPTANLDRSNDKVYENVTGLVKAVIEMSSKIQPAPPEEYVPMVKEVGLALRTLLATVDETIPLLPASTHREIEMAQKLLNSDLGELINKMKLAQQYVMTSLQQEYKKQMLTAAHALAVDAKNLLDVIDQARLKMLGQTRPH

Ephrin type-A receptor 7 (Homo sapiens), sequence (Q15375 28-998 limits assumed): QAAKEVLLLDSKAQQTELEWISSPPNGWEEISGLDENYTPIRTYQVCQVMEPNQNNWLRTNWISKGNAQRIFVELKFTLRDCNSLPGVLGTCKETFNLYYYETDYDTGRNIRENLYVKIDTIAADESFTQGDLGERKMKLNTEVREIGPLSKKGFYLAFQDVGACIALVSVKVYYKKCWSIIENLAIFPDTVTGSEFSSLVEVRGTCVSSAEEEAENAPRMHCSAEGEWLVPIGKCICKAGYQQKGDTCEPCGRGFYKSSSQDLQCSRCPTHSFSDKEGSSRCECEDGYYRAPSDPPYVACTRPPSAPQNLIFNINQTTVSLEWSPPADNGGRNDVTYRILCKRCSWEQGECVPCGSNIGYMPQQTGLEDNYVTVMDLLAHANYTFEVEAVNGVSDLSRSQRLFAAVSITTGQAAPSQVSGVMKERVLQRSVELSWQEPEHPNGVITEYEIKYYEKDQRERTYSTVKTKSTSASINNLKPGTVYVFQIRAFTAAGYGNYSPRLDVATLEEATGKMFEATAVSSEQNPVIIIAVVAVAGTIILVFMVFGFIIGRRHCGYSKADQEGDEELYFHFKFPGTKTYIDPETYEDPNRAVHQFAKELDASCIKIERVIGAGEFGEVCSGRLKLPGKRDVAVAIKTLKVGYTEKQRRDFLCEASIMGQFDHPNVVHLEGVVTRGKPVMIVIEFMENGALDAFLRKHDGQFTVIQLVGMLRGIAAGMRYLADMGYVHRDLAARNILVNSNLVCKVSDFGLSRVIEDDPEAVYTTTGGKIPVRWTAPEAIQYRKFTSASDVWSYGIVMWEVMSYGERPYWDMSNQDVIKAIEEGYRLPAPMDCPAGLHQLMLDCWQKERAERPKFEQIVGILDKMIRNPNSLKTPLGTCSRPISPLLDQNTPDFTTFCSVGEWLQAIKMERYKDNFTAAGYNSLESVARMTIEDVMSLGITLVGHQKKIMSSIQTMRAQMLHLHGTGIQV
Receptor tyrosine-protein kinase erbB-4 (Homo sapiens), sequence (Q15303 whole entry): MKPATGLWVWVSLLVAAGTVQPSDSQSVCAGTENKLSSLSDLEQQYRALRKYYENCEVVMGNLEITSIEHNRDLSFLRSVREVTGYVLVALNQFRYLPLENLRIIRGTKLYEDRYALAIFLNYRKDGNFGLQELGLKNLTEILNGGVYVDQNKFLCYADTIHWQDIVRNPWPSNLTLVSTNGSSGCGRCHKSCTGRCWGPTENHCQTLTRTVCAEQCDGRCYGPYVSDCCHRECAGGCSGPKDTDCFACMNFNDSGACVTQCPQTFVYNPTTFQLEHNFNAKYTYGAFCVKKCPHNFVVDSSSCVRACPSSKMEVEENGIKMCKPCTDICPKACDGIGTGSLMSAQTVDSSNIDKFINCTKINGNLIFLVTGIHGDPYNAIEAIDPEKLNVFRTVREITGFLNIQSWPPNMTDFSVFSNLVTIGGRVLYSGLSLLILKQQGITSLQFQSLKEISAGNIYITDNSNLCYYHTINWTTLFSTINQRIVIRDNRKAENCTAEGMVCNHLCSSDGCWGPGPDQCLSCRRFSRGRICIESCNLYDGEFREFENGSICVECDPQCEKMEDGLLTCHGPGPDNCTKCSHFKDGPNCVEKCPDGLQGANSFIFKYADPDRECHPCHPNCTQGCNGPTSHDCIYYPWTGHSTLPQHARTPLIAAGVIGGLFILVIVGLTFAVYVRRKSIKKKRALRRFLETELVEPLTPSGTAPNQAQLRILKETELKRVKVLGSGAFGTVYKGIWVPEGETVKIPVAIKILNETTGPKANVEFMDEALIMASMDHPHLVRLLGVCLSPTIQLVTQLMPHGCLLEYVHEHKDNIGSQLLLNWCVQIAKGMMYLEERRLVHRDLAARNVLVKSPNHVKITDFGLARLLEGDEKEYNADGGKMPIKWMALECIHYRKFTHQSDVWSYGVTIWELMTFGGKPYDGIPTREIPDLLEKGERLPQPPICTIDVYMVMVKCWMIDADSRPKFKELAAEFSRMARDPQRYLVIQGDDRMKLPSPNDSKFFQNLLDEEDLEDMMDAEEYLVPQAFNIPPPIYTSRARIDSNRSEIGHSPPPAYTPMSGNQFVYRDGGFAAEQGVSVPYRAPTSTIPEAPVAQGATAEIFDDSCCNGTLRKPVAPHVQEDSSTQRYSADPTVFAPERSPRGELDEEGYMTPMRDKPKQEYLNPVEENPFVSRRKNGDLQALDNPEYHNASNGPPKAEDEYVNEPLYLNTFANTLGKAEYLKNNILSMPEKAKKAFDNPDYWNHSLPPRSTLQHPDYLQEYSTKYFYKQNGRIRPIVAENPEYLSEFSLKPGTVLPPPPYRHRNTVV

N#CCCc1ccc2c(c1)-c1[nH]c3ccc([N+](=O)[O-])cc3c1CC(=O)N2
residual activity [1]: 43%
residual activity [2]: 79%
residual activity [3]: 56%
residual activity [4]: 77%
residual activity [5]: 69%
residual activity [6]: 74%
residual activity [7]: 67%
residual activity [8]: 77%
residual activity [9]: 76%
residual activity [10]: 50%
